In the library only some 11% were active in any assay of this set; here they are far more common.
Tau ThT inhib = tau fibrillization inhibition (ThT binding) | AID 1460 | P10636 | hit rate 2.1% among 270,000 | recombinant tau K18 P301L, heparin-induced fibrillization, ThT fluorescence | Potency, µM (top dose mostly 57.4 µM), actives largely listed as inhibitors; further: nearly all actives have a fitted effect of over 55% in size
Target sequence (P10636 561-689 P618L limits assumed): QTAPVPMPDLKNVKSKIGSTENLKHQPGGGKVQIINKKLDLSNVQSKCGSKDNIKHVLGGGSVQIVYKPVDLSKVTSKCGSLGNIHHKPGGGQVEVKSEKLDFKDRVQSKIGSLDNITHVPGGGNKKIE
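Recombinant human tau K18 fragment […] carrying P301L, 15 uM unlabeled plus 0.24 uM Alexa 594-labeled, was fibrillized with 20 uM heparin in 100 mM sodium acetate pH 7 for 6 hr at 37 C; 30 uM ThT fluorescence read after 1 hr.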
Sfp inh = inhibitors of Bacillus subtilis Sfp phosphopantetheinyl transferase; hit rate 3.5% among 310,000; Biochemical Sfp PPTase activity, qHTS; Potency, µM, hits mostly inhibitors; Q9F4F7;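 further: the enzyme is Sfp with the accession as filed and its product quenches rhodamine fluorescence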
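Step 1, compound plus 15 nM Sfp-PPTase, 15 min, room temperature. Step 2, add rhodamine-CoA (5 uM) and BHQ-2-YbbR (12.5 uM). Step 3, read 525/598 nm fluorescence at 0 and 30 min.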
Tau FP inhib = blocks human tau fibril formation measured by polarization; P10636; K18 P301L tau heparin fibrillization, Alexa594 FP, 6 h; Potency, µM (series often up to 57.7 µM), usual class: inhibitors; hit rate 0.39% among 280,000; AID 1468; further: nearly all actives have a fitted effect of over 55% in size
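FP of Alexa 594-tau after heparin (20 uM) induction. Substrate: human K18 P301L, 15 uM unlabeled, 0.24 uM labeled. Buffer 100 mM sodium acetate pH 7. 6 hr, 37 C.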
G9a inh = G9a (human) methyltransferase inhibition | Potency, µM (series often up to 102 µM), hits mostly inhibitors | G9a H3K9 monomethylation, AlphaScreen, 2 h | hit rate 8.8% among 350,000 | Q96KQ7 | AID 504332; further: nearly all actives have a fitted effect of over 75% in size
Target sequence (Q96KQ7 913-1193 limits assumed): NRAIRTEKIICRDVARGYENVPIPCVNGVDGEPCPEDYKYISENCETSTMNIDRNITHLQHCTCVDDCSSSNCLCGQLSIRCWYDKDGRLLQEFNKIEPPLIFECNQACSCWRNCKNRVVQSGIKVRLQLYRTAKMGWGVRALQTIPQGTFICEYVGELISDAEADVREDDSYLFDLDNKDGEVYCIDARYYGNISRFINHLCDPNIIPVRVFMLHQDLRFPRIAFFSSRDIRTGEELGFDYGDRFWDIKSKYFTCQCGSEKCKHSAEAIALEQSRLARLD
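AlphaScreen read-out: biotin-H3K9 peptide (500 nM) methylation by 20 nM enzyme with 20 uM SAM, 2 h at room temperature after 15 min compound preincubation; anti-monomethyl H3K9 antibody plus donor/acceptor beads, 10 min dark.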
Coupling enz = counter-screen for Giardia aldolase inhibitors: coupling enzyme system; activity change, negative = inhibition, % at 58.2 µM, hits read low; hit rate 0.67% among 290,000; AID 2472; coupling enzyme system counterscreen, AmpLite Red fluorescence; in the data active means activity change below about -30%
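Fluorescence at 525 nm excitation and 598 nm emission measured inhibition of the coupled detection system without aldolase. Compounds (at 57.5 uM final) were preincubated 10 min at room temperature with coupling enzyme reagent before a 20 min substrate/AmpLite Red step.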
Tau fluor counter = counter-screen for tau fibril formation inhibitors; hit rate 0.93% among 280,000; Potency, µM (top dose mostly 57.7 µM); tau K18 P301L (four-repeat tau fragment) Alexa594 fluorescence, heparin fibrillization; AID 1463; further: nearly all actives have a fitted effect of over 55% in size
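Human K18 P301L tau (15 uM unlabeled plus 0.24 uM Alexa 594-labeled, final) in 100 mM sodium acetate pH 7 was mixed with compound and 20 uM heparin and incubated 6 hr at 37 C.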
A number is an active result; [ ] = dose if it differs, or a comment. Unless noted, the call rests on the fitted dose curve; in most records, active means well fitted curve in the direction sought with a large enough effect; inconclusive means small, poorly fitted or top-dose-only effect, or another doubt; inactive means no such curve, though single readings can be large; an effect the other way counts as inactive or inconclusive.

What do the screens show for `CN1CSC2=C(C#N)C(c3cccc(OCc4ccccc4)c3)CC(=O)N2C1` (centres undefined)?
Tau ThT inhib: inconclusive; Sfp inh: 3.2µM; Tau FP inhib: inconclusive; G9a inh: 2.5µM; Coupling enz: inactive; Tau fluor counter: inactive

Results for CC(C)C(NC(=O)c1ccc(C(C)(C)C)cc1)C(=O)Nc1cccc(S(N)(=O)=O)c1 (centres undefined) ?
Tau ThT inhib: inactive; Sfp inh: inactive; Tau FP inhib: inactive; G9a inh: inactive; Coupling enz: inactive; Tau fluor counter: inactive

Results for COc1ccc(CCNC(=O)C(C(=O)c2ccccc2)n2cc(Cl)ccc2=O)cc1OC (centres undefined) ?
Tau ThT inhib: inactive; Sfp inh: inactive; Tau FP inhib: inactive; G9a inh: 50.1µM; Coupling enz: inactive; Tau fluor counter: inactive

What do the screens show for `COc1cccc(CNC(=O)Cc2c(C(=O)O)c(C)cn2C)c1`?
Tau ThT inhib: inactive; Tau FP inhib: inactive; G9a inh: inactive; Tau fluor counter: inactive

What do the screens show for `Cc1cc(C)cc(NC(=O)CSc2ccc(-c3cccs3)nn2)c1`?
Tau ThT inhib: inconclusive; Sfp inh: inactive; Tau FP inhib: inconclusive; G9a inh: 22µM; Coupling enz: inactive; Tau fluor counter: inconclusive

What do the screens show for `COc1ccc(OCC(=O)Nc2nccs2)cc1`?
Tau ThT inhib: inactive; Sfp inh: inactive; Tau FP inhib: inactive; G9a inh: inconclusive; Coupling enz: inactive; Tau fluor counter: inactive

Results for COc1cc(C)c(NC(=O)C(=S)NCCc2ccccc2)cc1C ?
Tau ThT inhib: inconclusive; Sfp inh: 15.8µM; Tau FP inhib: inactive; G9a inh: inconclusive; Coupling enz: inactive; Tau fluor counter: inactive

What do the screens show for `Cc1ccc(CCNC(=O)c2ccc3c(=O)n(-c4ccc(C)cc4)c(=O)[nH]c3c2)cc1`?
Tau ThT inhib: inactive; Tau FP inhib: inactive; G9a inh: inactive; Tau fluor counter: inactive

What do the screens show for `CCOC(=O)C(=N/O)/C(C)=N/NC(C)=O`?
Tau ThT inhib: inactive; Sfp inh: inconclusive; Tau FP inhib: inactive; G9a inh: 7.08µM; Coupling enz: inactive; Tau fluor counter: inactive

What do the screens show for `Oc1ccc(N=Nc2cccc(Cl)c2)cc1C=Nc1ccc(N2CCOCC2)cc1`?
Tau ThT inhib: inconclusive; Sfp inh: inactive; Tau FP inhib: inactive; G9a inh: inconclusive; Coupling enz: inactive; Tau fluor counter: inactive

How did Cc1ccc(-c2csc(N(CCO)CCCn3c(C(F)(F)F)nc4cc(C(F)(F)F)ccc43)n2)cc1 do in these assays?
Sfp inh: inactive; G9a inh: 25µM; Coupling enz: inactive

Results for COc1ccccc1N1CCN(C(=O)/C=C/c2ccco2)CC1 ?
Tau ThT inhib: inactive; Sfp inh: inactive; Tau FP inhib: inactive; G9a inh: inconclusive; Coupling enz: inactive; Tau fluor counter: inactive

How did CCc1ccc(NC(=O)CN2C(=O)c3ccccc3Sc3ccc(C(=O)N4CCCC4)cc32)cc1 do in these assays?
Tau ThT inhib: inactive; Tau FP inhib: inactive; G9a inh: inactive; Tau fluor counter: inactive

What do the screens show for `CCOc1ccc(C(=O)NCC(c2ccc3c(c2)OCO3)N2CCN(c3ccc(F)cc3)CC2)cc1` (centres undefined)?
Tau ThT inhib: inconclusive; Tau FP inhib: inactive; G9a inh: inconclusive; Tau fluor counter: inconclusive

How did COc1cnc(-c2ccccn2)nc1NC(C)C do in these assays?
Tau ThT inhib: inconclusive; Sfp inh: 7.08µM; Tau FP inhib: inactive; G9a inh: 56.2µM; Coupling enz: -35.7; Tau fluor counter: inactive

What do the screens show for `CCOC(=O)c1cnc2c(cnn2C)c1NCCC#N`?
Tau ThT inhib: inactive; Sfp inh: inactive; Tau FP inhib: inconclusive; G9a inh: inactive[12.7 µM]; Coupling enz: inactive; Tau fluor counter: inactive

Results for Cc1ccc2cccc(N=Cc3c(C)[nH]n(-c4ccccc4)c3=O)c2n1 ?
Tau ThT inhib: inconclusive; Sfp inh: inactive; Tau FP inhib: inactive; G9a inh: 10µM; Coupling enz: inactive; Tau fluor counter: inconclusive

How did CCCCCCCCCCOC(=O)Cn1c(COc2ccc(OC)cc2)[n+](C)c2ccccc21 do in these assays?
Sfp inh: 35.5µM; G9a inh: inconclusive; Coupling enz: inactive

What do the screens show for `Cc1ccc(C(=O)N2CCc3cc(CNC(=O)CSc4ccccc4)ccc32)cc1`?
Tau ThT inhib: inactive; Tau FP inhib: inactive; G9a inh: inactive; Tau fluor counter: inactive

What do the screens show for `O=C(CC1c2ccccc2Oc2ccccc21)Nc1ccccc1C(F)(F)F`?
Tau ThT inhib: inactive; Sfp inh: inactive; Tau FP inhib: inactive; G9a inh: inactive; Coupling enz: inactive; Tau fluor counter: inactive

Results for CC(C)COP(=O)(c1ccc(N(C)C)cc1)C(O)c1ccc(N(C)C)cc1 (centres undefined) ?
Sfp inh: inactive; G9a inh: 39.8µM; Coupling enz: inactive

What do the screens show for `CNc1cccc2c1C(=O)c1ccccc1C2=O`?
Tau ThT inhib: 8.9µM; Sfp inh: inactive; Tau FP inhib: inactive; G9a inh: 8.9µM; Coupling enz: inactive; Tau fluor counter: inconclusive

How did CC1CC(=O)N(CC(=O)NCc2ccccc2)c2ccccc2S1(=O)=O (centres undefined) do in these assays?
Sfp inh: inactive; G9a inh: inactive; Coupling enz: inactive

How did CCOc1cc(N2CCOCC2)c(OCC)cc1NC(=O)c1ccc(C)cc1 do in these assays?
Tau ThT inhib: inactive; Sfp inh: inactive; Tau FP inhib: inactive; G9a inh: inconclusive; Coupling enz: -30.6; Tau fluor counter: inactive

What do the screens show for `CCOC(=O)C1=NNC(C(=O)c2ccc(OC)cc2)C1c1ccccc1` (centres undefined)?
Tau ThT inhib: inactive; Sfp inh: inactive; Tau FP inhib: inactive; G9a inh: 56µM; Coupling enz: inactive; Tau fluor counter: inactive

How did Cn1c(N)c(C(=O)CSc2nnc(C3CC3)n2-c2ccccc2)c(=O)n(C)c1=O do in these assays?
G9a inh: inactive[12.7 µM]

Results for CCCN(CCC)C(=O)Cn1c(=O)n(-c2ccc(C)c(C)c2)c(=O)c2c3c(sc21)CCCCC3 ?
Tau ThT inhib: inactive; Tau FP inhib: inactive; G9a inh: inactive; Tau fluor counter: inactive

Results for Cc1ccc(-n2[nH]c(C)c(/C=N/Nc3ccc([N+](=O)[O-])cc3[N+](=O)[O-])c2=O)cc1C ?
Tau ThT inhib: 2.2µM; Sfp inh: inactive; Tau FP inhib: 20µM; G9a inh: inconclusive; Coupling enz: inactive; Tau fluor counter: 4.5µM[quencher]

How did Cc1cccc(N2CC(C)Cn3c2nc2c3c(=O)n(CC(=O)O)c(=O)n2C)c1 (centres undefined) do in these assays?
Tau ThT inhib: inactive; Tau FP inhib: inactive; G9a inh: inactive; Tau fluor counter: inactive

What do the screens show for `COc1ccc(CCNC(=O)CCCC(=O)n2nc(C)c3ccccc32)cc1OC`?
Sfp inh: inactive; G9a inh: 79µM; Coupling enz: inactive

How did CCOc1ccc(NC(=O)C2CCN(c3nc4ccccc4[nH]3)CC2)cc1 do in these assays?
Tau ThT inhib: inconclusive; Tau FP inhib: inactive; G9a inh: inactive; Tau fluor counter: inactive
